The source of these data is PubChem BioAssay (Tox21).

Inconclusive results are not listed. Where a call stands in place of a potency, no number is given. Activity calls are given as the source filed them. The call rests on the fitted dose curve; in most records, active means well fitted cell-killing curve with a large enough effect in the repeat runs; inconclusive means weak or mixed curves, or effect the other way; inactive means no such curve, though single readings can be large or run the other way.
Potency means the concentration at half of the fitted maximal effect.

The assay can be described thus: qHTS assay to identify small molecule antagonists of the vitamin D receptor (VDR) signaling pathway - cell viability counter screen (AID 743225). Further: nearly all actives have a fitted effect of over 50% in size. Conditions: VDR-bla HEK293T viability, CellTiter-Glo luminescence, 16 h; series mostly up to 61 µM. From the text: U.S. Tox21 Program National Center for Advancing Translational Sciences [NCATS] NIH Chemical Genomics Center [NCGC] U.S. Environmental Protection Agency [EPA] National Institutes of Environmental Health Sciences [NIEHS] National Toxicology Program [NTP] U.S. Food and Drug Administration [FDA] Tox21 Assay Overview: The vitamin D receptor (VDR), a member of nuclear hormone receptor superfamily, plays a critical role in calcium homeostasis and bone metabolism. It is also involved in cell differentiation and growth, and thrombogenicity. To identify the compounds that inhibit VDR signaling, the VDR-UAS-bla HEK 293T cell line (Invitrogen, Carlsbad, CA, USA) containing a beta-lactamase reporter gene under the control of an upstream activator sequence (UAS) was used to screen the Tox21 10K compound library. The cytotoxicity of the Tox21 compound library against the VDR-bla cell line was tested in parallel by measuring the cell viability using CellTiter-Glo assay (Promega, Madison, WI) in the same wells.
Tox21 Assay Protocol Summary: VDR-bla cells were dispensed at 2,000 cells/5 uL of assay medium per well into black wall/clear-bottom 1536-well plates using a Multidrop Combi (Thermo Fisher Scientific, Waltham, MA) dispenser. After the assay plates were incubated at a 37C and 5% CO2 for 4 h, 23 nL of compounds dissolved in DMSO, positive controls or DMSO only was transferred to the assay plate by a Pintool station (Kalypsys, San Diego, CA), followed by addition of 1 uL of 1-alpha, 25-Dihydroxy Vitamin D3 (3 nM, final concentration in the wells) using a Bioraptr Flying Reagent Dispenser (FRD) workstation (Beckman Coulter, Indianapolis, IN). The plates were incubated at 37C and 5% CO2 for 16 h, and then 1 uL of LiveBLAzerTM B/G FRET substrate was added using a Bioraptr FRD. The plates were incubated at room temperature for 2 h and fluorescence intensity was measured by an Envision plate reader (PerkinElmer, Shelton, CT). For cell viability readout that measures cytotoxicity, 3 ul/well of CellTiter-Glo reagent was added into the assay plates using a Bioraptr FRD. After 30 min incubation at room temperature, the luminescence intensity in the plates was measured using a ViewLux plate reader (PerkinElmer).
Consider `O=C(O)Cc1sc(-c2ccccc2)nc1-c1ccc(Cl)cc1`, for which the Potency entry is “inactive”.
Regarding `COC(Cc1ccccc1)OC`, the Potency entry was “inactive”.
For `Cc1c(Cn2ccnc2)c2ccccc2n1CCC(=O)O`, the Potency entry is “inactive”.
For the compound `Nc1cnn([C@@H]2O[C@H](CO)[C@@H](O)[C@H]2O)c(=O)n1`, the Potency entry was “inactive”.
In the case of `COc1ccc(OC)c(OC)c1`, the Potency result is “inactive”.
With `CCCC(C)C`, the Potency result was “inactive”.
Regarding `CN(c1nccc(=O)[nH]1)C1CCN(c2nc3ccccc3n2Cc2ccc(F)cc2)CC1`, the Potency entry is “inactive”.
The same measure, in the same setting: for `CC(Cc1cccc(C(F)(F)F)c1)NCCOC(=O)c1ccccc1` (stereo not given) the value was 16.9 µM (active).
In the case of `NC[C@H]1O[C@H](O[C@H]2[C@H](O)[C@@H](O[C@H]3O[C@H](CO)[C@@H](O)[C@H](N)[C@H]3O)[C@H](N)C[C@@H]2N)[C@H](O)[C@@H](O)[C@@H]1O`, the viability change, negative = cytotoxic is 9.2% [at 6.95 µM] (inactive).
With `CC(C)(C)c1cc(CO)cc(C(C)(C)C)c1O`, the Potency result is “inactive”.
Consider `c1ccc(CNCc2ccccc2)cc1`, for which the Potency result was “inactive”.
Take `CCCOc1ccc2nc(NC(=O)OC)[nH]c2c1`: the Potency result is “inactive”.
For `Nc1nc(N)c(-c2ccccc2)s1`, the Potency result is “inactive”.
In the case of `c1ccc(OCc2ccc(CCCN3CCOCC3)cc2)cc1`, the Potency entry was “inactive”.
On to `NC1CCN(c2nc3c(cc2F)c(=O)c(C(=O)O)cn3-c2ccc(F)cc2F)C1` (stereo not given), for which the Potency entry is “inactive”.
Turning to `CCC(=O)OC(C)(C)C1CC=C(C)CC1` (stereo not given), the Potency entry is “inactive”.
For the compound `O=C(O)COC(=O)Cc1ccccc1Nc1c(Cl)cccc1Cl`, the Potency result was “inactive”.
In the case of `O=C(O)C(c1ccc(Cl)cc1)c1ccc(Cl)cc1`, the Potency entry was “inactive”.
Regarding `Cc1ccc(C(N)=O)cc1N`, the Potency result was “inactive”.
With `CC1CCc2cc(F)cc3c(=O)c(C(=O)O)cn1c23` (stereo not given), the Potency result is “inactive”.
For `C=CC[N+]1([C@H]2C[C@H]3[C@@H]4CC[C@H]5C[C@H](OC(C)=O)[C@@H](N6CCCCC6)C[C@]5(C)[C@H]4CC[C@]3(C)[C@H]2OC(=O)CC)CCCCC1`, the Potency result is “inactive”.
On the same count and under the same terms, in the case of `Cc1ncsc1CCO` it was “inactive”; in that of `CC(=O)N(O)CCCCCNC(=O)CCC(=O)N(O)CCCCCNC(=O)CCC(=O)N(O)CCCCCN`, “inactive”; in that of `CC(C)NCC(O)COc1ccc(CC(N)=O)cc1` (stereo not given), “inactive”.
Regarding `Oc1ccc(C(O)CNCCCCCCNCC(O)c2ccc(O)c(O)c2)cc1O` (stereo not given), the Potency result is “inactive”.
For `Nc1nc(N)c2nc(CNc3ccc(C(=O)N[C@@H](CCC(=O)O)C(=O)O)cc3)cnc2n1`, the Potency is 0.0288 µM (active).
`COc1ccc(C(C)=O)cc1`: the Potency result is “inactive”.
In the case of `Cc1cc(C)c(S(=O)(=O)O)cc1N=Nc1cc(S(=O)(=O)O)c2ccccc2c1O`, the Potency entry is “inactive”.
As to `O=C1c2cccc(O)c2C(=O)c2c(O)cc(CO)cc21`, the Potency result was “inactive”.
With `CC(=O)N(CC(=O)N(C)C)c1ccccc1`, the Potency result was “inactive”.
As to `O=C(O)c1cn(C2CC2)c2cc(Cl)c(F)cc2c1=O`, the Potency entry was “inactive”.
As to `CCCCOC(=O)c1ccccc1C(=O)OCC(CC)CCCC` (stereo not given), the Potency entry was “inactive”.
For `CC(=O)/C(C)=C/C1C(C)=CCCC1(C)C` (stereo not given), the Potency entry was “inactive”.
For `CCCCOC(O)CC` (stereo not given), the Potency result was “inactive”.
Consider `CC[C@@H]1C[C@H](N(Cc2cc(C(F)(F)F)cc(C(F)(F)F)c2)C(C)=O)c2cc(C(F)(F)F)ccc2N1C(=O)OC(C)C`, for which the Potency result was “inactive”.
The same measure, in the same setting: for `CC(C)c1ccc2c(C(C)C)cc(C(C)C)c(S(=O)(=O)O)c2c1` the value was “inactive”; for `CNCC[C@@H](Oc1ccccc1C)c1ccccc1`, “inactive”.
Same read-out and setting: in the case of `Cc1ccc(C)o1` it was “inactive”; in that of `O=C(O)[C@@H]1[C@H]2C[C@H]3c4[nH]c5ccccc5c4CCN3C[C@@H]2CC[C@@H]1O`, “inactive”; in that of `O=C1Nc2cc(Cl)ccc2Oc2ccccc21`, “inactive”.
